Most compounds without a hit are left out; they make up all but 11% or so of the library.
USP30 inh: inhibitors of human USP30 deubiquitinase; hit rate 5.3% among 47,000; purified USP30, Ub-rhodamine cleavage fluorescence; Ubiquitin carboxyl-terminal hydrolase 30 (Homo sapiens), Q70CQ3; inhibition, % at 25 µM
USP28 block: inhibitors of human USP28 deubiquitinase; Ubiquitin carboxyl-terminal hydrolase 28 (Homo sapiens), Q96RU2; purified USP28, Ub-rhodamine cleavage fluorescence, 30 min; inhibition, % at 25 µM; hit rate 3% among 47,000
Target sequence (Q96RU2 whole entry, looked up): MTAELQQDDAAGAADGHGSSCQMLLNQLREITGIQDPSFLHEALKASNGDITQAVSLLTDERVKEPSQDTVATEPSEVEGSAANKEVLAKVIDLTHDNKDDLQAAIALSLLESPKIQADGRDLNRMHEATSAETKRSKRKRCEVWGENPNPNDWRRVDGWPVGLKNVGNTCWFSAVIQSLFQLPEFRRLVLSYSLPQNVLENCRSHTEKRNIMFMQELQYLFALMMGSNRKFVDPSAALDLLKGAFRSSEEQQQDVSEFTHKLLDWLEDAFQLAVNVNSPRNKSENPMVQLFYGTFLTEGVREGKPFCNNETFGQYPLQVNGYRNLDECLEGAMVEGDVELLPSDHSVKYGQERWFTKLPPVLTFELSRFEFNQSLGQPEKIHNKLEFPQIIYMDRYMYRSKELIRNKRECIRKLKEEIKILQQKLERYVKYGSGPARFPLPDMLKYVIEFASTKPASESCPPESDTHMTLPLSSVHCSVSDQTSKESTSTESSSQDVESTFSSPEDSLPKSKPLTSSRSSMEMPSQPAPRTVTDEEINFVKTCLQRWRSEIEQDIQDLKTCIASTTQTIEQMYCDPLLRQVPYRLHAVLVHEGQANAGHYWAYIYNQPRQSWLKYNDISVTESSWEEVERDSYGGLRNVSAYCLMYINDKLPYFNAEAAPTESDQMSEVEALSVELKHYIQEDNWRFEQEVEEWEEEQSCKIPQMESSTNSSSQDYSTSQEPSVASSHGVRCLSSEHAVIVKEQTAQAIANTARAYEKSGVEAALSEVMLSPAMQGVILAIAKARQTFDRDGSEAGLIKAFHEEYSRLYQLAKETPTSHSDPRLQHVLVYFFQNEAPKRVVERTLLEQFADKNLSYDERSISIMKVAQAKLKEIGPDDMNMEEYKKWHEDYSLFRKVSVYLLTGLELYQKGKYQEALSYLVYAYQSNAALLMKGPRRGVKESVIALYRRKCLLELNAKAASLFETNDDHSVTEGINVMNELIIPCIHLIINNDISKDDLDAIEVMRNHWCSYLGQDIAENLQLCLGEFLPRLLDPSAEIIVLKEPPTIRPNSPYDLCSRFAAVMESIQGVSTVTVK
USP17 block: inhibitors of human USP17 deubiquitinase; Ubiquitin carboxyl-terminal hydrolase 17-like protein 5 (Homo sapiens), A8MUK1; purified USP17, Ub-rhodamine cleavage fluorescence, 3 h; inhibition, % at 50 µM; hit rate 6.5% among 47,000
Numbers stand for hits; – = inactive; · = no result shown. Cut-off read from the data, not from the text of the source: active = inhibition above about 30%; inactive = the rest.

SMILES	USP30 inh	USP28 block	USP17 block
Cc1ccc2[nH]c(=O)c(-c3noc(CCC(=O)N4CCOCC4)n3)cc2c1	–	–	–
Cc1ccc2nc(CCc3ccc(NS(=O)(=O)c4cccc(Cl)c4)cc3)[nH]c2c1	–	37	–
c1ccc2c(c1)CCc1c-2nc2ccccc2c1N1CCOCC1	–	–	72
O=C(Nc1ccc2cn[nH]c2c1)C1CN(C(=O)c2ccc3c(c2)OCO3)C1	–	–	–
Cc1ccnc(NC(=O)c2ccn(COc3ccc(F)cc3)n2)c1	40	–	–
COc1ccc(C(=O)NCc2ccc(C(=O)Nc3ccc(F)cc3)o2)cc1	–	–	–
NCCc1c(-c2ccncc2)[nH]c2ccccc12	–	–	–
O=C(Nc1cccc(-c2nc3cnccc3o2)c1)c1ccc(Br)o1	31	–	–
c1ccc2c(CN3CCN(C4CCCCCC4)CC3)c[nH]c2c1	–	–	–
Cc1nc(C(C)C)ncc1C(=O)NCc1ccc2c(c1)OCO2	–	–	–
O=C(CN1CCC(Nc2nc3c(c(=O)[nH]2)CCC3)CC1)NC(c1ccccc1)c1ccccc1	–	–	–
COc1ccccc1OCCNC(=O)Cn1ccc2c(c(C)nn2-c2ccccc2)c1=O	–	–	–
O=C(Cc1ccc(Cl)cc1)N1CCN(c2ncnc3c2nnn3Cc2ccccc2)CC1	35	–	–
CSc1cccc(NC(=O)Cn2cnc3c(-c4ccc(F)cc4)nsc3c2=O)c1	–	–	–
O=C(c1cccc(C(F)(F)F)c1)N1CCCSc2ccccc21	–	–	–
CC(=O)N[C@@H]1C[C@H](c2ccc(C)cc2)O[C@@H]2CCCC[C@@H]12	–	–	–
CCCCCCC[C@@H]1OC2=C(C(=O)[C@H](C)O2)[C@H](O)[C@@]1(C)O	–	–	–
O=C(Nc1ncccc1O)C1CC(=O)N(c2ccc3c(c2)OCO3)C1 (centres undefined)	–	–	–
COc1ccc2[nH]c3c(c2c1)CCN1C(=O)CN(CC(O)c2ccccc2)C(=O)[C@]31C (some centres undefined)	–	–	–
NC(=O)c1ccc(NC(=O)Cc2cc(-c3ccc(F)cc3)on2)cc1	–	–	39
O=C(Cc1nc(-c2ccccc2)n[nH]1)Nc1cccc(F)c1	30	–	–
CCN(CC)C(=O)CC[C@H]1CNC(=O)[C@@H]2[C@@H](CCN2Cc2csnn2)N1C	–	–	–
Clc1cncc(Oc2nc(-c3cccnc3)nc3ccccc23)c1	–	–	63
COc1ccccc1CNc1nc(-c2nnc(-c3ccccc3)o2)nc2ccccc12	44	–	38
Cc1cccc(C)c1NC(=O)c1ccn(COc2ccccc2)n1	–	36	–
SMILES	USP30 inh	USP28 block	USP17 block
O=C(COc1ccccc1-c1nnc(-c2ccccc2)o1)NCCCc1ccccc1	34.8	–	–
Cc1ccccc1-c1nnn(CC(=O)c2c(-c3ccccc3)n(C)c3ccccc23)n1	–	–	–
O=C(Cn1cncc(-c2nc(-c3ccccc3)cs2)c1=O)Nc1ccc(F)cc1F	–	–	–
COc1ccc(S(=O)(=O)N2CCCC2)cc1C(=O)NCc1ccc2c(c1)OCO2	–	35	–
CCn1c(SCC(=O)Nc2ccccc2F)nnc1C1CC1	–	–	–
Cc1ccc(S(=O)(=O)NCCn2c(N)c(C#N)c3nc4ccccc4nc32)cc1	–	–	40
CC1=C(c2ccc(F)cc2)S(=O)(=O)N=C1N1CCCN(C(=O)C2CCC2)CC1	–	–	–
COCC1CN(C(=O)c2ccncn2)Cc2c1cnn2CC1CC1 (centres undefined)	–	–	–
CCc1nc(SCC(=O)Nc2ccc(Cl)cc2Cl)c2oc3ccccc3c2n1	–	–	–
COc1ccc(-c2nc(-c3cn(-c4ccccc4)nn3)no2)c(OC)c1	94	54	71
O=C(Nc1ccc2[nH]ccc2c1)C1CCCN(S(=O)(=O)c2ccccc2)C1 (centres undefined)	–	–	–
COc1ccccc1CNC(=O)CSc1nc2ccccc2c(=O)n1-c1ccccc1OC	–	–	–
O=C(Nc1ccccc1F)N1CCN(c2cc(-c3ccncc3)[nH]n2)CC1	–	–	–
O=C(COc1ccc(F)cc1)NCc1csc(-c2ccccc2)n1	–	–	–
Cn1nc(C(=O)Nc2ccccc2N2CCCC2)c(=O)c2ccccc21	–	–	–
Brc1ccc(C2(c3nnc(-c4ccc5c(c4)OCCO5)o3)CCOCC2)cc1	–	–	–
COc1ccc2c(c1)CC(C(=O)Nc1ccc(F)cc1F)CO2 (centres undefined)	–	–	–
CSc1ccc([C@@H]2c3c(C)nn(-c4ccccc4)c3NC(=O)[C@H]2NC(=O)c2ccccc2)cc1	–	–	–
CCN(CC)S(=O)(=O)c1ccc2c(c1)nc(CCC(=O)Nc1ccc(C)c(Cl)c1)n2CC	39	–	–
COc1cc(C(=O)O)cc(O)c1OC	–	–	–
Fc1ccc2[nH]c3c(N4CCCC4)ncnc3c2c1	–	–	–
CCn1c(=O)c(N2CCN(C(=O)c3cccc(F)c3)CC2)c(C)n(-c2ccccc2)c1=O	–	–	–
Cn1c(N2CCCC(C(=O)NCc3ccc4c(c3)OCO4)C2)cc(=O)n(C)c1=O (centres undefined)	–	–	–
CN1[C@@H](CCC(=O)N2CCN(c3ccccn3)CC2)CNC(=O)[C@@H]2[C@H]1CCN2CC(C)(C)C	–	–	–
O=C(NCC1CCOCC1)c1ccc2ccccc2n1	–	–	–
SMILES	USP30 inh	USP28 block	USP17 block
CNC(=O)[C@@H]1CN(C(=O)c2ccncc2)C[C@H]1c1ccnc(N2CCCC2)n1	–	–	–
c1cnc(N2CCCC(c3nc(N4CCOCC4)ncc3-c3cccnc3)C2)nc1 (centres undefined)	–	–	–
COc1cccc(C(=O)Cn2nc3n(CCC(C)C)c(=O)c4sccc4n3c2=O)c1	–	–	–
Cc1cc(C(=O)NCC2CCCO2)n(-c2ccccc2)n1 (centres undefined)	–	–	–
COc1ccc(NC(=O)COc2cccc(-c3noc(-c4ccco4)n3)c2)cc1	–	–	–
COc1ccc(Cl)cc1NC(=O)CN1C(=O)CC(c2ccccc2)S(=O)(=O)c2ccccc21 (centres undefined)	–	–	–
Cn1nccc1-c1ccc2c(C3CCCN3Cc3cccnc3)nnn2c1 (centres undefined)	–	–	–
COc1ccccc1-c1nc(CC(=O)N[C@@H](Cc2c[nH]c3ccccc23)C(=O)O)cs1	–	–	–
Cc1cc(C)c2cc(CN(CCc3ccccc3)C(=O)Nc3ccccc3)c(=O)[nH]c2c1	–	–	62
COc1ccc(Nc2nc(C(=O)NCc3ccccc3)cc3occc23)cc1	–	–	57
COc1ccccc1NC(=O)COc1coc(CN2CCc3ccccc3C2)cc1=O	–	–	–
Cc1ccc(NC(=O)NCc2nnnn2-c2ccccc2)cc1	–	–	–
CCn1c(C(=O)NCc2ccccc2OC)cc2sc(Cl)cc21	–	–	–
Cc1ccc2c(c1)C(=O)NCC1(CCN(C(=O)CCc3ccc(C)o3)CC1)O2	–	–	–
O=S1(=O)CCC(S(=O)(=O)Nc2ccc(OCc3ccc(Cl)cc3)cc2)C1 (centres undefined)	–	–	35
CCc1ccc(S(=O)(=O)c2cnc3ccc(C)cc3c2Nc2ccccc2)cc1	–	–	–
Cc1nc2cccnc2n1C1CCN(C(=O)c2cc3cc(Cl)ccc3[nH]2)C1 (centres undefined)	54	42	31
COc1ccccc1CN1CCc2c(C)nc3cc(C#N)nn3c21	–	–	–
COc1ccc(-c2cc(N3CCC(NC(=O)c4ccccn4)C3)n[nH]2)cc1 (centres undefined)	–	–	–
